Laboratory results taken from PubChem BioAssay AID1159580 (chemical genetic matrix, 2015).
“And” between values parts separate entries of the source, which are not always exact repeats. Equal values may be shown once. About 2,000 (36%) of roughly 5,500 compounds were called active. Another 18% or so got no clear call; they are omitted. No stated cut-off is given here; in the data, active means normalized growth mostly below about 0.91 (no sharp cut-off); inconclusive means no clear call, values can overlap the other calls; inactive means mostly above about 0.92. Some of the results follow.

Test: chemical genetic growth profiling, strain panel (AID 1159580);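 further: tested at 20 µM; growth read once vehicle control cultures reached saturation at 30 °C; 1 = growth at the plate median or of vehicle wells; lower values mean less growth of the strain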
Conditions: S. cerevisiae deletion strains, growth OD

Measured: normalized growth

COC(C)(C)CCC[C@H](C)C/C=C/C(C)=C/C(=O)OC(C)C
inactive: locus YAL013W, strain DEP1, active compounds read low 0.998 | locus YAL021C, strain ccr4, active compounds read low 1.03 | locus YAL026C, strain drs2, active compounds read low 1.01 | locus YAL030W, strain snc1, active compounds read low 1.03 | locus YBL061C, strain skt5, active compounds read low 1.02 | locus YBR009C, strain hhf1, active compounds read low 1.01 | locus YBR021W, strain FUR4, active compounds read low 0.985 | locus YBR023C, strain chs3, active compounds read low 1.02 | locus YBR171W, strain sec66, active compounds read low 1.02 | locus YBR229C, strain ROT2, active compounds read low 1 | locus YBR231C, strain swc5, active compounds read low 1 | locus YBR279W, strain paf1, active compounds read low 1 | locus YCL011C, strain gbp2, active compounds read low 1.02 | locus YCL016C, strain dcc1, active compounds read low 1.01 | locus YCL029C, strain bik1, active compounds read low 1.05 | locus YCL061C, strain MRC1, active compounds read low 1.02 | locus YCL069W, strain vba3, active compounds read low 1.03 | locus YCR088W, strain abp1, active compounds read low 1.02 | locus YDL005C, strain med2, active compounds read low 1 | locus YDL035C, strain GPR1, active compounds read low 1 | locus YDL040C, strain nat1, active compounds read low 1 | locus YDL074C, strain BRE1, active compounds read low 0.998 | locus YDL101C, strain DUN1, active compounds read low 1.01 | locus YDL134C, strain PPH21, active compounds read low 1.01 | locus YDL185W, strain tfp1, active compounds read low 1.01 | locus YDL192W, strain arf1, active compounds read low 1.03 | locus YDR001C, strain nth1, active compounds read low 1.02 | locus YDR069C, strain doa4, active compounds read low 1.01 | locus YDR101C, strain arx1, active compounds read low 1.02 | locus YDR137W, strain rgp1, active compounds read low 1.09 | locus YDR150W, strain NUM1, active compounds read low 0.994 | locus YDR159W, strain sac3, active compounds read low 1.03 | locus YDR162C, strain NBP2, active compounds read low 1 | locus YDR195W, strain ref2 0.99 | locus YDR297W, strain sur2, active compounds read low 1.02 | locus YDR318W, strain mcm21, active compounds read low 1.03 | locus YDR334W, strain swr1, active compounds read low 1.02 | locus YDR335W, strain msn5, active compounds read low 1.03 | locus YDR388W, active compounds read low 1.02 | locus YDR392W, strain spt3, active compounds read low 1.05 | locus YDR502C, strain sam2, active compounds read low 1.03 | locus YEL003W, strain gim4, active compounds read low 1.01 | locus YEL037C, strain rad23, active compounds read low 1.01 | locus YEL061C, strain CIN8 (second series), active compounds read low 1.02 | locus YEL061C, strain CIN8, active compounds read low 0.999 | locus YER015W, strain faa2, active compounds read low 1.01 | locus YER016W, strain bim1, active compounds read low 1.02 | locus YER110C, active compounds read low 1.03 | locus YER111C, strain swi4, active compounds read low 1.01 | locus YER155C, strain BEM2 (second series), active compounds read low 1.01 | locus YER155C, strain BEM2, active compounds read low 0.99 | locus YER167W, strain BCK2, active compounds read low 1.01 | locus YFR010W, strain ubp6, active compounds read low 1 | locus YGL078C, strain dbp3, active compounds read low 1.02 | locus YGL086W, strain mad1, active compounds read low 1 | locus YGL167C, strain pmr1, active compounds read low 1.02 | locus YGL173C, strain kem1, active compounds read low 1.02 | locus YGL227W, strain vid30, active compounds read low 1.05 | locus YGL240W, strain doc1, active compounds read low 1.03 | locus YGL248W, strain PDE1, active compounds read low 1.01 | locus YGL253W, strain hxk2, active compounds read low 1 | locus YGR078C, strain PAC10, active compounds read low 1.01 | locus YGR135W, strain pre9, active compounds read low 1.04 | locus YGR229C, strain SMI1, active compounds read low 1.03 | locus YGR252W, strain gcn5, active compounds read low 1.06 | locus YHR013C, strain ard1, active compounds read low 1.03 | locus YHR027C, strain rpn1, active compounds read low 1 | locus YHR030C, strain SLT2, active compounds read low 1 and 0.961 | locus YHR079C, strain IRE1 (second series), active compounds read low 1.01 | locus YHR079C, strain IRE1, active compounds read low 0.942 | locus YHR094C, strain hxt1, active compounds read low 1.01 | locus YHR129C, strain ARP1, active compounds read low 0.998 | locus YHR142W, strain chs7, active compounds read low 0.979 | locus YHR200W, strain rpn10, active compounds read low 1.02 | locus YIL066C, strain RNR3, active compounds read low 1.01 | locus YIL073C, strain SPO22, active compounds read low 1.08 | locus YIL125W, strain kgd1, active compounds read low 1.01 | locus YIR030C, strain dcg1, active compounds read low 1.03 | locus YJL092W, strain hpr5, active compounds read low 1.03 | locus YJL095W, strain BCK1 (second series), active compounds read low 1.02 | locus YJL095W, strain BCK1, active compounds read low 1.03 and 0.955 | locus YJL115W, strain asf1, active compounds read low 1.02 | locus YJL129C, strain trk1, active compounds read low 0.942 | locus YJL134W, strain LCB3, active compounds read low 1 | locus YJL154C, strain vps35, active compounds read low 1.01 | locus YJL164C, strain tpk1, active compounds read low 1 | locus YJL166W, strain qcr8, active compounds read low 1.02 | locus YJL168C, strain set2, active compounds read low 1.02 | locus YJL187C, strain SWE1 (second series), active compounds read low 1.02 | locus YJR043C, strain POL32, active compounds read low 1.01 | locus YJR066W, strain TOR1, active compounds read low 0.892
